The record followed here is PubChem BioAssay (NCATS).

For experiment [1], the target named is Lysosomal acid glucosylceramidase (Homo sapiens) (UniProt P04062). The experiment in a line: Glucocerebrosidase-p2 (AID 348; in the data active = potency below about 10 µM; note: potency is the fitted concentration of half-maximal effect). Particulars: purified GBA, blue fluorogenic substrate, 40 min. Summed up:
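Compounds titrated from 0.6 nM upwards against 0.2 nM enzyme in pH 5.9 citric acid/KH2PO4, taurocholate, tween-20; blue fluorogenic substrate 80 uM, 40 min room temperature, stopped and read Ex 365/Em 440 for AC50.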

Experiment [2] in a line: AP1 Signaling Pathway (AID 357). Note: % is set by controls: 0 for no effect and ±100 for the full control effect. To be noted: ME-180 AP-1-bla reporter, EGF-induced, beta-lactamase ratio, 5 h; at 7.69 µM (top of the series) unless noted. A digest of the protocol: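 Cells are seeded overnight, exposed to compound titrations and an EC50 level of EGF for 5 hours at 37 °C, then loaded with CCF4 dye for 2.5 hours. Beta-lactamase activity under the AP-1 element is read as a blue/green ratio.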

Experiment [3] deals with Glucocorticoid receptor (Homo sapiens) (UniProt P04150). Description: GR-EFC Redistribution (AID 451; calls by dose curve; note: potency is the fitted concentration of half-maximal effect). To be noted: CHO-K1 GR-EFC translocation, beta-gal luminescence, 2 h. A digest of the protocol:
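CHO-K1 cells stably expressing nuclear-localized β-gal enzyme acceptor and GR fused C-terminally to the enzyme donor fragment; ligand-driven nuclear translocation restores β-gal by complementation. Compounds titrated up to 46 uM final, 2 h at 37 °C; luminescence read.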

In experiment [4] the target is Mitogen-activated protein kinase 10 (Mus musculus) (UniProt Q61831). The experiment in a line: JNK3 AlphaScreen Assay (AID 530).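 Note: kinase came from lysate of stimulated human HepG2 cells; signal reports phosphorylation of biotinylated GST-cJun 1-79 at Ser73 with 10 µM ATP; % is set by controls: 0 for no effect and ±100 for the full control effect.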 Particulars: JNK3 lysate, c-Jun phosphorylation; series mostly up to 57.1 µM. Summed up:
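JNK3 came from HepG2 lysates pre-activated with IL-1beta and TNF-alpha and phosphorylated biotinylated GST-cJun (1-79) at 10 uM ATP, pH 7.6, room temperature. Compounds were titrated. AlphaScreen signal used anti-phospho-cJun (Ser73) antibody.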
A general note: Bead proximity is the source of the signal in Alpha formats.

Experiment [5] has as its target 3',5'-cyclic-AMP phosphodiesterase 4B (Homo sapiens) (UniProt Q07343). Description: qHTS Assay for Inhibitors of PDE-IV (AID 607; active = well fitted activation curve with a large enough effect in the main read-out, with a control signal flat, not every such curve was filed as active; note: % of control where 0% means no effect). To be noted: HEK293 ACTOne CNG channel cells, membrane potential fluorescence; series mostly up to 22.9 µM. A digest of the protocol:
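The readout is membrane depolarisation from a cAMP-sensing CNG channel, detected with a potential dye at ex 535/em 590. Cells were HEK293-derived (endogenous PDE-IV) at 1000 cells/well, titrated up to 22.9 uM final.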
(qHTS replaces the single test concentration by a dilution series.)

Experiment [6] is described as follows: qHTS Assay for Lipid Storage Modulators (AID 1519; calls by dose curve). To be noted: Drosophila S3 cells, BODIPY lipid droplet/cell ratio, laser cytometry, cells loaded with oleic acid; for activity change, negative = inhibition: at 57.5 µM (top of the series). Summed up:
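Cells seeded at 5,000 per well were treated with compounds over a concentration series and loaded with oleic acid (400 uM, as added). Lipid droplet fluorescence (488 nm excitation, 500-530 nm channel) was read by laser-scanning cytometry and normalized to 20 uM Triacsin C.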

A short description of experiment [7]: Primary qHTS for small molecule stabilizers of the endoplasmic reticulum resident proteome: Secreted ER Calcium Modulated Protein (SERCaMP) assay (AID 1508630; active = well fitted curve in the direction sought with a large enough effect; an effect the other way counts as inactive or inconclusive; note: % is set by controls: 0 for no effect and ±100 for the full control effect). To be noted: SH-SY5Y GLuc-SERCaMP (Gaussia luciferase released on ER calcium loss) secretion, thapsigargin, luminescence; series mostly up to 38.4 µM. Summed up:
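GLuc-SERCaMP-expressing SH-SY5Y cells, pretreated 16 h with compound, are challenged with thapsigargin to empty ER calcium stores; after 4 h, coelenterazine is added directly to the medium and luminescence is imaged.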

Experiment [8] in a line: Stat Signaling Pathway (AID 446).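 Note: ME-180 cervical cancer cells given 40 pM IL-6 alongside compound; SIE-controlled beta-lactamase reporter measured as 460/530 nm FRET emission ratio; % is set by controls: 0 for no effect and ±100 for the full control effect.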 Particulars: ME-180 SIE beta-lactamase reporter, IL-6 stimulated, 5 h; at 7.69 µM (top of the series) unless noted. A digest of the protocol:
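Screening format detects activators and inhibitors alike: ME-180 SIE-bla cells stimulated at 40 pM IL-6 for 5 hrs with compound, then dual-emission beta-lactamase read at 405 nm excitation.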

In experiment [9] the target is Cytochrome P450 3A4 (Homo sapiens) (UniProt P08684). The experiment in a line: qHTS Assay for Inhibitors and Substrates of Cytochrome P450 3A4 (AID 884; active = well fitted curve in the direction sought with a large enough effect; an effect the other way counts as inactive or inconclusive; note: % is set by controls: 0 for no effect and ±100 for the full control effect; nearly all actives have a fitted effect of over 50% in size). To be noted: recombinant CYP3A4, Luciferin-PPXE luminescence; series mostly up to 57.1 µM. A digest of the protocol: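 20 nM human CYP3A4 with 25 uM Luciferin-PPXE (at KM) in 200 mM KPO4, preincubated 10 min with compound; NADPH regeneration started a 60 min RT reaction. Luciferin detected by luminescence, normalized to 57 uM ketoconazole as full inhibition.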

Experiment [10] has the same target. The experiment in a line: qHTS Assay for Activators of Cytochrome P450 3A4 (AID 885; active = well fitted curve in the direction sought with a large enough effect; an effect the other way counts as inactive or inconclusive; note: nearly all actives have a fitted effect of over 65% in size; note: potency is the fitted concentration of half-maximal effect). To be noted: recombinant CYP3A4, Luciferin-PPXE luminescence, 60 min; series mostly up to 57.1 µM. A digest of the protocol: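 Steps: enzyme/substrate mix dispensed; compound added, 10 min RT; NADPH regeneration solution added, 60 min RT; luciferin detection buffer stops reaction; 20 min later luminescence measured.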

Experiment [11] is described as follows: qHTS Assay for Identification of Small Molecule Agonists for Hypoxia Response Element Signaling Pathway (AID 914; active = well fitted activation curve with a large enough effect in the signal ratio, with a control signal flat, not every such curve was filed as active; the % refers to the signal ratio; note: potency is the fitted concentration of half-maximal effect). Particulars: ME-180 (cervical carcinoma) HRE-bla reporter, beta-lactamase ratio, CoCl2, 17 h; activation: stronger effect = higher value. A digest of the protocol: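 Cells were plated overnight, pin-dosed with compound in a titration series, co-stimulated with EC50 CoCl2 and incubated 17 hours at 37 degrees Celsius. CCF4 substrate was then loaded, and AC50 values came from the 460nm/530nm ratio.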

The target in experiment [12] is Cytochrome P450 1A2 (Homo sapiens) (UniProt P05177). The experiment in a line: p450-cyp1a2 (AID 410; calls by dose curve). Particulars: recombinant CYP1A2, luciferin-ME demethylation, luminescence; series mostly up to 57 µM. A digest of the protocol: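 Human CYP1A2 (20nM) demethylated Luciferin-ME at its Km (100uM) in 100mM KPO4. After 10 min compound preincubation, NADPH regeneration ran the reaction 60 min at room temperature. Luciferin was read by luminescence, normalized to 57 uM furafylline.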

Experiment [13] is described as follows: NFAT Signaling Pathway (AID 444). To be noted: Jurkat NFAT-bla M1, carbachol, beta-lactamase ratio, 5 h; at 7.69 µM (top of the series) unless noted. A digest of the protocol: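 Jurkat cells carrying an NFAT-driven β-lactamase reporter and co-transfected muscarinic M1 receptor were treated with compound plus carbachol (1 uM final, an EC50 level) for 5 h at 37 °C. CCF4 loading followed for 1 h at RT; 460/530 nm ratio gave %activity.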

For experiment [14], the target named is Cytochrome P450 2D6 (Homo sapiens) (UniProt P10635). The experiment in a line: qHTS Assay for Inhibitors and Substrates of Cytochrome P450 2D6 (AID 891; active = well fitted curve in the direction sought with a large enough effect; an effect the other way counts as inactive or inconclusive; note: potency is the fitted concentration of half-maximal effect; nearly all actives have a fitted effect of over 60% in size). Particulars: recombinant CYP2D6, luciferin-ME EGE luminescence; series mostly up to 57.1 µM. Summed up:
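Human CYP2D6 (5 nM) with 30 uM Luciferin-ME EGE (at Km) in 100 mM KPO4, compound preincubated 10 min, then NADPH regeneration system for 60 min at room temperature. Luciferin read by luminescence; normalized to 1.43 uM quinidine.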

In experiment [15] the target is Cytochrome P450 2C9 (Homo sapiens) (UniProt P11712). The experiment in a line: qHTS Assay for Inhibitors and Substrates of Cytochrome P450 2C9 (AID 883; active = well fitted curve in the direction sought with a large enough effect; an effect the other way counts as inactive or inconclusive; note: % is set by controls: 0 for no effect and ±100 for the full control effect; nearly all actives have a fitted effect of over 60% in size). Particulars: recombinant CYP2C9, luciferin-H luminescence, 60 min; series mostly up to 57.1 µM. Summed up: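 CYP2C9 deoxyluciferin hydroxylation, 37C, 60 min with NADPH regeneration; 10nM enzyme, 100uM Luciferin-H (KM). Glo detection reagent stopped reaction; luminescence normalized to sulphaphenazole (57uM) full inhibition.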

Setting [16] is: measured here: cell count channel max response.
Where [17] appears, read: measured here: lipid channel max response.

The structures appear in SMILES notation. Results filed as inconclusive are left out. The source made the active and inactive calls. Unless noted, calls come from the whole dose curve; as a rule, active = well fitted curve in either direction with a large enough effect (not every such curve was filed as active); inconclusive = small, poorly fitted or top-dose-only effect, or another doubt; inactive = flat fitted curve, though single readings scatter.

Lysosomal acid glucosylceramidase (Homo sapiens), sequence (P04062 whole entry, looked up): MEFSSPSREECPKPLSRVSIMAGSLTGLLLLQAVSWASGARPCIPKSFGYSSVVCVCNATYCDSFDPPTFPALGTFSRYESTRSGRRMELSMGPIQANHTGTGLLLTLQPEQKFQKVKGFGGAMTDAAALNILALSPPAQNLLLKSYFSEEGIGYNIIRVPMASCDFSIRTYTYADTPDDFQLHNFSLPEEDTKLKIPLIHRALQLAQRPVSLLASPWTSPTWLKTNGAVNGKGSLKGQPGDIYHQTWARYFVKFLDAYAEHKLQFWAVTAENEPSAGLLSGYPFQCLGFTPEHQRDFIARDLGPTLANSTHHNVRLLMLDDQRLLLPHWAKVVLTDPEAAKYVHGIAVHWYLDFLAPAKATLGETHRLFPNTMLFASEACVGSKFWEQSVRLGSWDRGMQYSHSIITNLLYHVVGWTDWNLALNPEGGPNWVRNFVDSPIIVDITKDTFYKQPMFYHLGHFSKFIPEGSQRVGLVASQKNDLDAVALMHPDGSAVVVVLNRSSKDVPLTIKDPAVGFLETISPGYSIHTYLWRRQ
Cytochrome P450 3A4 (Homo sapiens), sequence (P08684 whole entry, looked up): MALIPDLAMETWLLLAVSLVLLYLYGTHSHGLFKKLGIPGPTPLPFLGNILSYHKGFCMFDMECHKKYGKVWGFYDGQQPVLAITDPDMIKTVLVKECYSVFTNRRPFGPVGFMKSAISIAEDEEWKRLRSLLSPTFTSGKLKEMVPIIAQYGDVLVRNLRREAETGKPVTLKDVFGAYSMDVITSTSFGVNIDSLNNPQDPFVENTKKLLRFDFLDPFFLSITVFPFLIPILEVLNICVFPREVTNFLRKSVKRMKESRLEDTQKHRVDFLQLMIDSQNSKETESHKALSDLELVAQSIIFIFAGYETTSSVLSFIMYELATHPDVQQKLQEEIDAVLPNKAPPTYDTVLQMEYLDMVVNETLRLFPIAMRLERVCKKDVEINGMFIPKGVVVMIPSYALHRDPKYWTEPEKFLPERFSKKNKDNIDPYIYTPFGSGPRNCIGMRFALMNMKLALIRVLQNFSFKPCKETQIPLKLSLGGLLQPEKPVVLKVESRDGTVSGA
3',5'-cyclic-AMP phosphodiesterase 4B (Homo sapiens), sequence (Q07343 whole entry, looked up): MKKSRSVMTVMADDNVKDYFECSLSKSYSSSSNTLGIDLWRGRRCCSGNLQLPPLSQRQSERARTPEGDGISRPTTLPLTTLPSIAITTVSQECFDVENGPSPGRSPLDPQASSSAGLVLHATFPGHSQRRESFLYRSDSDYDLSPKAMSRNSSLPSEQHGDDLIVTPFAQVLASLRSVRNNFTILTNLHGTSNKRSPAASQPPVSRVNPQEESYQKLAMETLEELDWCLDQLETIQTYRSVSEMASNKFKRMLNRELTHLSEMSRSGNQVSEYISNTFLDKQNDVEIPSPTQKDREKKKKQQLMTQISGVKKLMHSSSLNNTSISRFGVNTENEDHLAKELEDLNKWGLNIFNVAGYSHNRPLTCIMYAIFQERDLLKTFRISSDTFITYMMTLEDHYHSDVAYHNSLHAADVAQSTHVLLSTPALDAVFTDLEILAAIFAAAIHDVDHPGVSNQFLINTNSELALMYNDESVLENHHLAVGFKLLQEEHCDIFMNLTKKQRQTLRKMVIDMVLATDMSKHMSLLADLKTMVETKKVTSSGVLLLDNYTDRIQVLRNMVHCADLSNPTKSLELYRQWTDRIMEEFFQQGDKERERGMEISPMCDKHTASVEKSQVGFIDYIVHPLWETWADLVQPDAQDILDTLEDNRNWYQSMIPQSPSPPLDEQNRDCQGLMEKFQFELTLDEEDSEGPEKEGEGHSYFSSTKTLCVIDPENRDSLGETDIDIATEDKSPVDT
Glucocorticoid receptor (Homo sapiens), sequence (P04150 whole entry, looked up, the tested form may be a part): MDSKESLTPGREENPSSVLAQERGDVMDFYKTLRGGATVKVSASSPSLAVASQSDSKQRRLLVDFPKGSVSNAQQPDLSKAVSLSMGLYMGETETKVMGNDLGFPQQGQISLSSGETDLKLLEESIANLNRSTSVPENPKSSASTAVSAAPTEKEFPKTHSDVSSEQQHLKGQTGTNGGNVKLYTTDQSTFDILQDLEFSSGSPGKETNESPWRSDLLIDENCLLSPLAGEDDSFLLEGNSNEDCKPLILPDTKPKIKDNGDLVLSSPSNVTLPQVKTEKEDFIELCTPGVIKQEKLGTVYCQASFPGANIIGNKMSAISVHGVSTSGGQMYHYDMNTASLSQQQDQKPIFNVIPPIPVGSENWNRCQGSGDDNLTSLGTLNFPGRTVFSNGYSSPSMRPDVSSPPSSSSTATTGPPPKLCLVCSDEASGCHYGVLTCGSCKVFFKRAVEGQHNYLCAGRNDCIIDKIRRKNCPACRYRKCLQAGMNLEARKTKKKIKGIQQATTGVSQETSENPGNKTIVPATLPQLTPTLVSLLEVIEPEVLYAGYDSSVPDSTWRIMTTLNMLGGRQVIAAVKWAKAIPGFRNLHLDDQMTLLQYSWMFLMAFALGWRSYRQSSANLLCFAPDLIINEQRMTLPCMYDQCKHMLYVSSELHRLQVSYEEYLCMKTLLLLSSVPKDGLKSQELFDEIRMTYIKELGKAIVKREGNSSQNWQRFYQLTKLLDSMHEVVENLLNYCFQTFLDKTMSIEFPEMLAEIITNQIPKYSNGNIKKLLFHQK
Cytochrome P450 1A2 (Homo sapiens), sequence (P05177 whole entry, looked up): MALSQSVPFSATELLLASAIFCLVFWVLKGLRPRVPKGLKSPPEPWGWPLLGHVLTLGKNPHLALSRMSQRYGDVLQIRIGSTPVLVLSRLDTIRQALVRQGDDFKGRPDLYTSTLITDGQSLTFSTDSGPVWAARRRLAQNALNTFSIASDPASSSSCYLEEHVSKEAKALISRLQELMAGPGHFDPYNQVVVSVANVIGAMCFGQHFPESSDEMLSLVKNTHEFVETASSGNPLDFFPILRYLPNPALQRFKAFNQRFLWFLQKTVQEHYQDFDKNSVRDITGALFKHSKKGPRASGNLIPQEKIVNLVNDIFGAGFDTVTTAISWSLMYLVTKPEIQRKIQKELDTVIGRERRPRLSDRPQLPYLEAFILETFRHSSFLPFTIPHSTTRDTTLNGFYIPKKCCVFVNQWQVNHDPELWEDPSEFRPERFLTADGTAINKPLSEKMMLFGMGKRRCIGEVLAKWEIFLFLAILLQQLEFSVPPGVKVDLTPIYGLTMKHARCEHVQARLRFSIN
Cytochrome P450 2D6 (Homo sapiens), sequence (P10635 whole entry, looked up): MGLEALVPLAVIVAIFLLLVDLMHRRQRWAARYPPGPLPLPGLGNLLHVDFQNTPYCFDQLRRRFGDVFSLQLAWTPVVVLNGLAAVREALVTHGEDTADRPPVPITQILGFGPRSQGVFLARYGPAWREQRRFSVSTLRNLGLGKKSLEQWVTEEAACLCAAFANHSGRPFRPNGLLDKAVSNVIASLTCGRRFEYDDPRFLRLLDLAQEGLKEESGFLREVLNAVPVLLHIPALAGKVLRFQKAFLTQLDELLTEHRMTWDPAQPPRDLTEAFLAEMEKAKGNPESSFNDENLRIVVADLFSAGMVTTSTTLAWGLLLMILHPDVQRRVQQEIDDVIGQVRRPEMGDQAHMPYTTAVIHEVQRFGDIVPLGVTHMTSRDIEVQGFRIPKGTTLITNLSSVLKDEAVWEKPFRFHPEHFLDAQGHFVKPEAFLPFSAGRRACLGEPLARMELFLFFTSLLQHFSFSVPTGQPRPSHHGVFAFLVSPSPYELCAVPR
Cytochrome P450 2C9 (Homo sapiens), sequence (P11712 whole entry, looked up): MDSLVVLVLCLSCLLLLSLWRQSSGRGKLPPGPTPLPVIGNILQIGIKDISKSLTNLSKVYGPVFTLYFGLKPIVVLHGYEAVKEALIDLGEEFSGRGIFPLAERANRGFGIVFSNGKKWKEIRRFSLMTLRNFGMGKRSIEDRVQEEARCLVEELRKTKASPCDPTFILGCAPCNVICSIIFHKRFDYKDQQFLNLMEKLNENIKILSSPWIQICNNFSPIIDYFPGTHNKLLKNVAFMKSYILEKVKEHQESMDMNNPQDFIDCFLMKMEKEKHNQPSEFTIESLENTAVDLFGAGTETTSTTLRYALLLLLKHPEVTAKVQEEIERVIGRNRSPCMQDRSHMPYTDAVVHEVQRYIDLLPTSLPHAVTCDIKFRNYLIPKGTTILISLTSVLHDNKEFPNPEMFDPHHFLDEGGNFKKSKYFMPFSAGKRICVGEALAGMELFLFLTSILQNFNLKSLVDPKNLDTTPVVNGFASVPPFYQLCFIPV

With `COc1ccccc1CN1CCCC2(CCN(C(=O)c3cc(C(F)(F)F)cc(C(F)(F)F)c3)CC2)C1`, the Potency is > 11.4 µM (inactive) in experiment [1] and > 46 µM (inactive) in [3]. Also, the activity change, negative = inhibition in [2] was 16.7% (inactive); in [6] it was 3.12% (inactive). Also, the Potency result in experiment [4] and in experiment [5] was “inactive” in each case. The values for the max response in experiment [6] (setting [16]) and in experiment [6] (setting [17]) were -3.38% and 1.79%, respectively. For the same molecule, in [7], the outcome was inactive.
As for `O=C(Oc1ccccc1)N1CCC2(CC1)CN(c1ccccn1)C2`, the Potency was > 11.4 µM (inactive) in experiment [1], > 46 µM (inactive) in [3] and 15.8 µM (active) in [10]. In addition, the results for the activity change, negative = inhibition in [2] and in experiment [6] were 5.21% (inactive) and 7.94% (inactive), respectively. In addition, in experiment [8], the activity, negative = inhibition was -0.424% (inactive). Further, the Potency result in [4], in experiment [5] and in experiment [9] was “inactive” in each case. Further, the max response in experiment [6] (setting [16]) stood at 3.44%; in experiment [6] (setting [17]) it was 13.9%. The result in [7] was inactive.
`N#Cc1ccc(CN2CC3(CCN(C(=O)c4cnccn4)CC3)C2)cc1`: the Potency is > 11.4 µM (inactive) in [1], > 46 µM (inactive) in experiment [3] and 3.16 µM (active) in experiment [11]. The activity change, negative = inhibition was -10.3% (inactive) in [2] and 3.16% (inactive) in [6]. The activity, negative = inhibition in [8] is 11.6% (inactive). For the same molecule, the Potency entry in [4] and in [5] was “inactive” in each case. In addition, the max response in experiment [6] (setting [16]) turned out to be 15%; in [6] (setting [17]) it was 20.2%. Moreover, in experiment [7], the outcome was inactive.
As for `COc1ccccc1CN1CCC2(CC1)CCN(S(C)(=O)=O)CC2`, the Potency in [1] is > 11.4 µM (inactive); in [3], > 46 µM (inactive); in experiment [14] it was 0.02 µM (active). Moreover, the Potency entry in experiment [12], in experiment [4] and in experiment [5] was “inactive” each time. Further, the activity change, negative = inhibition was -27.6% (inactive) in [13] and -1.09% (inactive) in experiment [6]. In [8], the activity, negative = inhibition is -4.05% (inactive). The results for the max response in experiment [6] (setting [16]) and in [6] (setting [17]) were -18.8% and -18.2%, respectively. For the same molecule, the result in [7] was inactive.
As for `COCC(=O)N1CCC2(CC1)CCN(c1ccncc1)CC2`, the values for the Potency in experiment [1] and in [3] were > 11.4 µM (inactive) and > 46 µM (inactive), respectively. Besides, the figures for the activity change, negative = inhibition in experiment [2] and in experiment [6] were 7.44% (inactive) and -1.56% (inactive), respectively. In addition, the activity, negative = inhibition in experiment [8] is 16.3% (inactive). For the same molecule, the Potency entry in [4] and in experiment [5] was “inactive” each time. Besides, the results for the max response in experiment [6] (setting [16]) and in experiment [6] (setting [17]) were -6.96% and -10.2%, respectively. Besides, the result in experiment [7] was inactive.
As for `O=S(=O)(c1ccccc1)N1CCC2(CC1)CN(c1ccncc1)C2`, the Potency in experiment [1] is > 11.4 µM (inactive); in experiment [3], > 46 µM (inactive). The activity change, negative = inhibition in [2] is 0.671% (inactive); in experiment [6] it was 2% (inactive). In addition, the activity, negative = inhibition in experiment [8] is 0.614% (inactive). For the same molecule, the Potency entry in experiment [4], in experiment [5], in [15] and in experiment [10] was “inactive” in each case. Further, the figures for the max response in experiment [6] (setting [16]) and in [6] (setting [17]) were 0.397% and -0.685%, respectively. In addition, the result in experiment [7] was inactive.
`CC(C)NC(=O)N1CC[C@@]2(CCCN(S(=O)(=O)c3ccccc3)C2)C1`: the Potency in [1] is > 11.4 µM (inactive); in [3], > 46 µM (inactive). Also, the Potency entry in experiment [12], in experiment [4], in experiment [5] and in [10] was “inactive” throughout. The activity change, negative = inhibition was 18.4% (inactive) in experiment [13] and 3.83% (inactive) in [6]. The activity, negative = inhibition in experiment [8] is 1.4% (inactive). Also, the max response in experiment [6] (setting [16]) is -9.01%; in [6] (setting [17]), -4.67%. Besides, in [7], the result was inactive.
